# Screens as filed in PubChem BioAssay.
# PAFAH1B2 inh – PAFAH1B2 (human) inhibition. 340,000 tested, 1.2% active. AID 492953. P68402. recombinant PAFAH1B2, FP-rhodamine activity probe, fluorescence polarization. inhibition, % at 3.39 µM;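 active means inhibition above the mean of all tested compounds plus 3 SD, cut at about 24% in these data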;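 further: 0% = enzyme with DMSO and 100% = wells lacking PAFAH1B2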
# PAFAH1B3 FP inh – blocks human PAF acetylhydrolase 1B catalytic subunit 3. inhibition, % at 3.39 µM. 340,000 tested, 0.28% active. Q15102. recombinant PAFAH1B3, FP-rhodamine probe, fluorescence polarization;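 active means inhibition above the screen-wide average of all tested compounds plus 3 SD, cut at about 25% in these data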;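 further: 0% = enzyme with DMSO only and 100% = wells lacking PAFAH1B3 protein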
# Target sequence (Q15102 whole entry, looked up): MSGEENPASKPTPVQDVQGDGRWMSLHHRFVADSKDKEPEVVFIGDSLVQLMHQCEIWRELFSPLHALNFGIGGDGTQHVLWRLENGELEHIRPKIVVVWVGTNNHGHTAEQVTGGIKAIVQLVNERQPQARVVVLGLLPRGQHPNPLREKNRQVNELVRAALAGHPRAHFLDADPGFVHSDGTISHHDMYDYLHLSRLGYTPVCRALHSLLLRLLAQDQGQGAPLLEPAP
# PME-1 inh – blocks human protein phosphatase methylesterase 1; AID 2130; Q9Y570; 320,000 tested, 0.53% active; recombinant PME-1, FP-Rh probe fluorescence polarization; inhibition, % at 5.9 µM;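 active means inhibition above the campaign mean of all compounds plus 3 SD, cut at about 26% in these data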;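 further: competitive labeling of PME-1 active site by serine hydrolase directed probe; 0% = PME-1 with DMSO and 100% = wells lacking PME-1 enzyme; inhibitors block probe labeling so polarization falls and inhibition rises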
# Fam108B counter – counter-screen for RBBP9 inhibitors: inhibitors of mouse Fam108B; 300,000 tested, 0.33% active; recombinant Fam108B, FP-Rh probe fluorescence polarization; inhibition, % at 9.51 µM;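 active means inhibition above the screen mean inhibition plus 3 SD, computed separately per campaign, cut at about 18% in these data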;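 further: inhibitors lower polarization as less probe binds the enzyme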
# PAFAH2 FP inh – inhibitors of human PAFAH2 | recombinant PAFAH2, FP-rhodamine activity probe, fluorescence polarization | inhibition, % at 3.39 µM | 340,000 tested, 0.99% active | AID 492956;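 active means inhibition above the mean over all tested compounds plus 3 SD, cut at about 30% in these data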;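 further: inhibitors block probe labeling of enzyme so polarization drops; 0% = enzyme with DMSO and 100% = wells lacking PAFAH2 protein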
# pPAFAH FP inh – inhibitors of human plasma PAF acetylhydrolase (pPAFAH) | inhibition, % at 3.39 µM | Q13093 | AID 463082 | recombinant pPAFAH, FP-rhodamine probe fluorescence polarization | 330,000 tested, 1.5% active;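 active means inhibition above the mean inhibition across the screen plus 3 SD, cut at about 25% in these data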;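 further: inhibitors block binding of the rhodamine activity-based probe so polarization drops; 0% = enzyme with DMSO and 100% = wells lacking pPAFAH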
# Target sequence (Q13093 whole entry, looked up): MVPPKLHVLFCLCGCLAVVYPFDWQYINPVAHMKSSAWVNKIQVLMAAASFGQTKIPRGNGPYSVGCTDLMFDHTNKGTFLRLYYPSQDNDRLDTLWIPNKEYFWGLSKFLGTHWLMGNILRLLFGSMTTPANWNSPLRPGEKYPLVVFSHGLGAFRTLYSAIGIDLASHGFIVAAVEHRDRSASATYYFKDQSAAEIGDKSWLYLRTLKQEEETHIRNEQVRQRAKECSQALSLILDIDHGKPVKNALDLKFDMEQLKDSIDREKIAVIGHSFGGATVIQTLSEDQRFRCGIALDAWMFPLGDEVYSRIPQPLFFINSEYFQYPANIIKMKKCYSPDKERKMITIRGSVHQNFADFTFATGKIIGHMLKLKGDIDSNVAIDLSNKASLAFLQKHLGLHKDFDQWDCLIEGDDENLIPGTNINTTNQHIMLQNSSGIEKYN
# PAFAH2 confirm – confirmation of human PAFAH2 inhibitors | shares compounds with PAFAH2 FP inh | recombinant PAFAH2, FP-rhodamine activity probe, fluorescence polarization | inhibition, % at 3.39 µM | 2,300 tested, 65% active | AID 493030;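 active means mean inhibition over three repeats above a set limit taken from the earlier primary screen, cut at about 30% in these data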;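 further: inhibitor blocks binding of rhodamine activity probe so polarization falls; 0% = enzyme with DMSO and 100% = wells lacking PAFAH2 protein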
# Active calls of the source: *; . = not tested or not shown. Shown are actives, neighbours in structure and some others; about 2.8% of the full set was active somewhere.
SMILES,PAFAH1B2 inh,PAFAH1B3 FP inh,PME-1 inh,Fam108B counter,PAFAH2 FP inh,pPAFAH FP inh,PAFAH2 confirm
C[C@@H]1CN([C@@H](C)CO)C(=O)c2cc(NC(=O)Nc3ccccc3)ccc2O[C@H]1CN(C)C(=O)Nc1cccc2ccccc12,7.0,1.1,.,.,-36.2,4.0,.
Cc1ccc(C(=O)OCC(=O)NCc2cccs2)cc1,-0.7,-8.1,-2.6,-2.6,52.9*,17.7,46.4*
O=C(CCn1cncn1)N1CCCC(N2CCN(c3cccc(C(F)(F)F)c3)CC2)C1 (configuration not stated),2.3,-2.0,2.8,1.4,-1.5,4.2,.
CCN(C(=O)CSc1nnc(-c2ccccc2Cl)n1N)c1c(N)n(Cc2ccccc2)c(=O)[nH]c1=O,-0.8,3.9,.,.,3.9,.,.
O=C(COC(=O)c1ccc(CO)cc1)NCc1cccs1,0.2,5.5,-0.7,2.8,42.6*,-3.0,34.6*
Cc1noc(C)c1COc1ccc(C(=O)OCC(=O)NCc2ccccc2Cl)cc1,4.0,1.7,9.2,-2.4,76.3*,12.3,74.4*
Cc1cc(C)c(-c2cc(NC(=O)COC(=O)c3ccc(CO)cc3)n(-c3ccccc3)n2)cc1C,-4.6,-6.5,4.7,2.7,31.7*,3.2,23.3
CN(C(=O)CSc1nnnn1C)C1(C#N)CCCCC1,6.8,11.6,-3.1,.,-3.8,-2.2,.
NS(=O)(=O)c1cccc(NS(=O)(=O)c2ccc(/C=C/C(=O)OCC(=O)c3ccccc3)cc2)c1,1.9,-0.8,-6.6,-6.3,57.6*,1.6,48.9*
CS/C(N)=N/N=C/c1cc(Br)cc(Br)c1O,6.2,2.0,9.8,1.1,63.3*,18.1,43.4*
O=c1c2cnn(-c3ccccc3)c2nc(-c2ccco2)n1-c1ccccc1,0.8,3.4,-2.1,0.3,-2.3,7.5,.
C=C1CC(Cn2cc(Br)c(=O)[nH]c2=O)(c2ccc(-c3ccccc3)cc2)OC1=O (configuration not stated),-3.8,1.0,.,.,2.1,.,.
C=CCn1c(-c2cccn(Cc3cccc(Cl)c3)c2=O)n[nH]c1=S,1.4,-1.4,0.9,-2.4,-1.2,-1.1,.
CC1CN(C(=O)COC(=O)[C@@H](NC(=O)c2ccccc2Cl)C(C)C)CC(C)O1 (some centres not stated),4.1,7.5,.,.,2.8,1.8,.
CC(C)(C)C1CCC(=NOC(=O)c2ccc(F)cc2)CC1 (configuration not stated),5.1,6.4,0.0,-1.3,80.7*,5.3,84.0*
Oc1oc(-c2ccccc2)nc1C=NCc1ccncc1,1.1,8.1,-2.1,-0.2,51.7*,14.9,36.7*
N#Cc1cccc(NC(=O)Cn2c3[n+](c4ccc(C(F)(F)F)cc42)CCCCC3)c1,-0.5,5.8,-4.5,3.3,0.6,-3.2,.
CC(=O)c1ccc(S(=O)(=O)N2CCN(C(=O)c3ccc(-n4nc(C)c(Cl)c4C)cc3)CC2)cc1,-7.3,1.8,1.6,.,49.5*,-1.9,43.0*
CC1=NN2C(=N)/C(=C\c3ccc(SCc4ccccc4)o3)C(=O)N=C2S1,19.4,3.6,3.4,3.2,32.4*,14.3,32.9*
O=C(Nc1ccsc1C(=O)O)c1ccc(Cl)cc1,7.9,10.5,-0.5,4.8,31.3*,-7.0,19.4
CC(C)N(C(=O)CSc1nc2ccccc2n1Cc1ccccc1)C(C)C,1.4,-0.3,9.4,-2.5,-8.7,4.4,.
CCc1cc(C(=O)O)c(NC(=O)/C=C/c2ccc(OC)cc2)s1,20.1,6.5,-84.2,1.5,-2.1,17.1,.
O=C(O)CN1C(=O)/C(=C\c2ccccc2OCc2ccc(Cl)cc2)SC1=S,19.9,4.9,-3.2,3.0,30.1*,17.9,21.9
CC(C)c1[nH]nc2c1C(C1C=CCCC1)C(C#N)=C(N)O2 (configuration not stated),17.5,1.8,-0.5,2.4,5.5,-2.0,.
Cc1nn(-c2ccccc2)c(Cl)c1/C=N/NC(=O)c1ccc(NS(=O)(=O)c2cccs2)cc1,.,.,-4.1,-1.1,.,13.3,.
SMILES,PAFAH1B2 inh,PAFAH1B3 FP inh,PME-1 inh,Fam108B counter,PAFAH2 FP inh,pPAFAH FP inh,PAFAH2 confirm
O=C(COC(=O)c1ccco1)NCc1ccc(Cl)cc1Cl,3.8,6.6,.,.,69.3*,-3.0,51.2*
Cc1c(C(=O)O)cccc1-c1ccc(/C=N/n2cnnc2)o1,3.3,6.2,-0.2,1.1,6.8,4.9,.
CCOc1ccc(C(=O)OCC(=O)Nc2cc(C)on2)cc1OCC,6.1,-2.2,-1.5,-3.3,76.7*,5.4,62.5*
O=C(ON=C1CCN(c2ccc([N+](=O)[O-])cc2)CC1)c1ccccc1,5.9,7.1,-2.7,-3.7,90.0*,9.9,86.4*
Cc1ccc(N=C2NC(=O)/C(=C/c3cccnc3)S2)cc1C,3.6,-0.5,2.0,-1.6,31.9*,5.3,23.4
O=C(c1ccc(Cl)c(S(=O)(=O)N2CCOCC2)c1)N(Cc1ccco1)Cc1cccs1,4.2,5.7,.,.,-3.2,.,.
CCOC(=O)c1ccc(-n2c(CCC(=O)O)ccc2-c2cccs2)cc1,-3.8,4.5,-5.4,-0.6,3.6,8.3,.
O=C(COC(=O)c1ccco1)NCc1ccccc1Cl,2.8,1.0,1.6,-0.1,58.2*,-4.8,37.7*
NC(=O)c1ccc(NC(=O)COC(=O)C2CC3C=CC2C3)cc1 (configuration not stated),4.0,0.5,.,.,-6.8,0.9,.
CCNc1ccc(C(=O)OCC(=O)NCc2ccccc2Cl)cc1[N+](=O)[O-],0.2,-6.8,-2.9,-5.8,46.9*,0.0,56.4*
CSc1ncccc1C(=O)OCC(=O)NC1CCS(=O)(=O)C1 (configuration not stated),-0.2,-3.0,-0.4,-1.9,5.7,-4.0,.
Oc1ccc(/C=C/c2ccnc3ccccc23)cc1,4.4,13.5,0.3,4.7,4.7,8.4,.
CCC(CO)Nc1ncnc2c1cnn2-c1ccc(Cl)cc1 (configuration not stated),1.4,0.3,5.2,1.5,6.2,6.3,.
Cc1ccccc1NC(=O)Cc1nc(COC(=O)Cc2c(F)cccc2Cl)cs1,-0.1,4.5,7.2,.,2.6,5.0,.
CC1CCCC(C)N1/N=C/c1ccc(N(C)C)cc1 (configuration not stated),2.5,4.8,3.1,2.5,38.5*,-1.4,4.1
Cc1c(C(=O)N2CCN(Cc3ccccc3)CC2)oc2c1C(=O)CC(C)(C)C2,0.6,4.1,1.4,1.8,4.1,2.6,.
Cc1ccc(S(=O)(=O)N2CCOCC2)cc1NC(=O)COC(=O)/C=C/c1ccc(F)cc1,0.3,4.4,.,.,52.6*,2.4,47.2*
O=C(COC(=O)C1CC2C=CC1C2)Nc1ccc([N+](=O)[O-])cc1 (configuration not stated),9.8,2.0,.,.,56.7*,20.1,53.9*
O=C(COC(=O)/C=C/c1ccc(OC(F)F)cc1)NCc1cccs1,3.3,4.6,0.8,-1.5,46.3*,7.5,40.8*
COc1ccc(/C=C/C(=O)OCC(=O)Nc2c(C)cccc2C)cc1,5.7,4.5,1.3,-0.7,63.2*,7.4,65.2*
CCNc1ccc(C(=O)OCC(=O)Nc2cc(C)on2)cc1[N+](=O)[O-],-2.1,13.8,0.9,.,30.9*,2.0,30.7*
COc1ccccc1C(=O)N1CCN(Cc2cccnc2)CC1,5.3,2.5,6.2,3.0,-7.6,3.2,.
O=C(ON=C1CCN(S(=O)(=O)c2ccccc2)CC1)c1ccc(F)cc1,8.8,5.4,1.6,2.0,87.2*,6.5,84.0*
O=C(O)c1cccc(O)c1O,-1.6,3.9,-3.8,-6.0,2.4,1.4,.
